A selection: hits, their analogues and other compounds. The true share with any hit is near 2%.
aSyn yeast inh: rescues yeast growth from alpha-synuclein toxicity; hit rate 0.14% among 370,000; AID 652106; Potency, µM (highest dose often 46.1 µM), for inactives: at the highest dose growth rescue (activation), actives largely listed as activators; Yeast expressing alpha-synuclein, growth rescue, BacTiter-Glo, 24 h; also: % of control where 0% means no effect; nearly all actives have a fitted effect of over 65% in size
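Rescue of yeast growth: cells expressing toxic alpha-synuclein, induced in galactose at OD600 0.02, incubated with compound 24 h at 30 C. ATP luminescence quantified growth; inhibitors of toxicity appear as activators.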
TDP-43 yeast inh: inhibitors of TDP-43 toxicity in yeast | TDP-43 expressing yeast growth rescue, BacTiter-Glo, 24 h | Potency, µM (highest dose often 46.1 µM), for the others: at the highest dose growth rescue (activation), hits mostly activators | hit rate 1.8% among 410,000; also: % of control where 0% means no effect; nearly all actives have a fitted effect of over 50% in size
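Yeast cells expressing TDP-43 under galactose induction are exposed to compounds for 24 hr at 30 deg C. BacTiter-Glo luminescence measures growth, so protective compounds score as activators.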
GRP78 ERSR act: induces the endoplasmic reticulum stress response in human glioma cells. U87-MG GRP78 promoter luciferase reporter, 16 h. Potency, µM, for the others: at the top dose activation, most hits filed as activators. hit rate 0.02% among 420,000; also: series mostly up to about 76 µM; % of control where 0% means no effect; nearly all actives have a fitted effect of over 35% in size
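Stably transfected U87-MG glioma cells carrying a GRP78-based luciferase sensor; 16 h compound incubation. Luminescence end-point read 10 min after Bright-Glo addition at room temperature.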
FUS yeast rescue: FUS proteinopathy suppression in yeast | AID 1347120 | hit rate 0.24% among 390,000 | S. cerevisiae FUS-expressing, growth rescue, OD600, 24 h | Potency, µM (top dose mostly 76.6 µM), actives largely listed as activators;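 also: plate controls were DMSO vehicle for no effect and reference control for full effect; nearly all actives have a fitted effect of over 55% in size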
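Read-out: OD at 600 nm after 24hr at 30C, reporting rescue of FUS-induced yeast toxicity. Cells at OD 0.005 in galactose (2%) minimal medium; compounds tested in a dilution series; CP55940 titration from 92uM final as control.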
MBNL1-CUG inh: inhibitors of human MBNL1 binding to CUG repeat RNA; hit rate 0.036% among 280,000; Q9NR56; TR-FRET MBNL1-His/biotin-(CUG)12 binding, 665/545 ratio; Potency, µM (titrated, usually from 57.5 µM), for inactives: top-dose activity change, negative = inhibition, most hits filed as inhibitors; active = well fitted inhibition curve with a large enough effect in the signal ratio, with a control signal flat, not every such curve was filed as active; inconclusive = small, poorly fitted or top-dose-only effect, or effect the other way, or a change in a side signal; inactive = no such curve, though single readings can be large or run the other way; the % refers to the signal ratio; also: % is scaled to controls: 0 for no effect and ±100 for the full control effect
Target sequence (Q9NR56 whole entry, looked up): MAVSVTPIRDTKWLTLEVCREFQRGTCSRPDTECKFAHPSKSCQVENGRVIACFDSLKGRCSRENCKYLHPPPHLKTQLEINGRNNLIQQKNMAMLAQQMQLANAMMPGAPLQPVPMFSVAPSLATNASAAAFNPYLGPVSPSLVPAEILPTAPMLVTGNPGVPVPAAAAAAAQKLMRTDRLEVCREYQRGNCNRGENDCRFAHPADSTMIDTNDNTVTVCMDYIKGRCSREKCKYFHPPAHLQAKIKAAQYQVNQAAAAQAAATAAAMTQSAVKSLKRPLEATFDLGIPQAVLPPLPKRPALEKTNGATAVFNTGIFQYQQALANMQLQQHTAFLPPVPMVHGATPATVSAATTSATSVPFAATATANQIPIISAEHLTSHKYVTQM
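MBNL1-His + Biotin-(CUG)12, cpd titration 92 nM–58 uM; Tb anti-His Ab 0.055 ng/ul, SA-XL665 5 nM (final); 60 min RT; ratiometric 665/545 nm, Ex 340 nm; normalized to buffer and full-complex controls.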
Abeta rescue: restores growth of yeast expressing A-beta42 peptide; yeast expressing A-beta42, growth rescue, OD600, 48 h; response scale: 0% DMSO, 100% iron-clioquinol control; Potency, µM (titrated, usually from 46.1 µM), most hits filed as activators; hit rate 0.063% among 410,000; also: nearly all actives have a fitted effect of over 55% in size
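Yeast A-beta toxicity model in growth medium with pinned compounds, 48 h at 30 C; growth read as absorbance at 600 nm. Normalized to FeCl3/clioquinol equimolar mix (positive) and DMSO (negative).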
* marks the source's active call; other numbers are inactive results. Unless noted, calls follow the shape of the dose curve; as a rule, active = well fitted curve in the direction sought with a large enough effect; inconclusive = small, poorly fitted or top-dose-only effect, or another doubt; inactive = no such curve, though single readings can be large; an effect the other way counts as inactive or inconclusive. Potency is read from the fitted curve at half-maximal effect.

For O=C1OCCC1Sc1nc2ccccc2c(=O)n1Cc1ccccc1 (configuration not stated) the results were aSyn yeast inh 3%, TDP-43 yeast inh -6%, GRP78 ERSR act inconclusive, FUS yeast rescue inactive, MBNL1-CUG inh 3% and Abeta rescue inactive.
For CC(Oc1ccccc1)C(=O)Nc1ccc(OCc2cc(=O)n3ccsc3n2)cc1 (configuration not stated) the results were TDP-43 yeast inh 16µM*, GRP78 ERSR act -3%, FUS yeast rescue inactive and Abeta rescue inactive.
Screening COc1cccc(CNC(=O)c2cc(-c3cccc(OC)c3)n[nH]2)c1 returned TDP-43 yeast inh 20µM*, GRP78 ERSR act 2%, FUS yeast rescue inactive and Abeta rescue inactive.
For Cc1nnc(SCCC(=O)Nc2nc(-c3ccccc3)ns2)s1 the results were TDP-43 yeast inh inconclusive, GRP78 ERSR act 2%, FUS yeast rescue inactive, MBNL1-CUG inh 4% and Abeta rescue inactive.
For Cc1c(C2(O)CCCCC2)[nH]c2ccc(C#N)cc12 the results were aSyn yeast inh 1%, TDP-43 yeast inh -8%, GRP78 ERSR act 2%, FUS yeast rescue inactive and Abeta rescue inactive.
Screening COc1ccc(CCNc2ncnc3sc(C(=O)N(C)C)c(C)c23)cc1OC returned GRP78 ERSR act 5%.
For O=C(CNc1cccc([N+](=O)[O-])c1)N/N=C/c1ccc([N+](=O)[O-])o1 the results were aSyn yeast inh 4%, TDP-43 yeast inh 3%, GRP78 ERSR act -3%, FUS yeast rescue inactive, MBNL1-CUG inh inconclusive and Abeta rescue inactive.
For c1ccc(-c2nc(NC3CC3)nc(-n3ccnc3)n2)cc1 the results were aSyn yeast inh 3%, TDP-43 yeast inh 5µM*, GRP78 ERSR act -8%, FUS yeast rescue inactive, MBNL1-CUG inh 5% and Abeta rescue inactive.
Nc1cc(=O)[nH]c2c1CCC2 was read as aSyn yeast inh 1% and GRP78 ERSR act -3%.
Screening CCOC(=O)CSC1=NC(=O)/C(=C/c2ccc(Br)cc2)S1 returned aSyn yeast inh -31%, TDP-43 yeast inh 11µM*, GRP78 ERSR act -8%, FUS yeast rescue inactive, MBNL1-CUG inh 3% and Abeta rescue inactive.
Screening COC(=O)[C@]12C[C@H](CC(=O)N3CCN(C(=O)C4CC4)CC3)C(=O)N(Cc3ccc(Cl)cc3Cl)C1=C[C@H](C(C)C)O[C@@H]2C1CC1 returned FUS yeast rescue 28µM*.
`COc1ccc(OC)c2sc(NNC(=O)C3COc4ccccc4O3)nc12` (configuration not stated) gave aSyn yeast inh 5%, TDP-43 yeast inh 6.3µM*, GRP78 ERSR act -5%, FUS yeast rescue inactive, MBNL1-CUG inh 1% and Abeta rescue inconclusive.
Screening CCc1nnc(NC(=O)C2Cc3ccccc3CN2S(=O)(=O)c2ccc(C)cc2)s1 (configuration not stated) returned aSyn yeast inh 1%, TDP-43 yeast inh 17%, GRP78 ERSR act 5%, FUS yeast rescue 14µM*, MBNL1-CUG inh -2% and Abeta rescue inactive.
For O=C(C1CCN(S(=O)(=O)c2ccc3ccccc3c2)CC1)N1CCN(c2ncccn2)CC1 the results were aSyn yeast inh 7%, TDP-43 yeast inh 20µM*, GRP78 ERSR act -6%, FUS yeast rescue inactive, MBNL1-CUG inh 1% and Abeta rescue inactive.
Screening Cc1ccc(S(=O)(=O)NCC2CN(S(=O)(=O)c3ccc(C)cc3)c3ccccc3C(=O)N2c2ccc(F)cc2)cc1 (configuration not stated) returned FUS yeast rescue 18µM*.
For CCCC1CCC2(CC1)CCC2OC(=O)Nc1ccc(F)cc1 (configuration not stated) the results were FUS yeast rescue inactive.
CCN(Cc1ccccc1)C(=O)c1cnn(-c2ccc(F)cc2)c1-n1cccc1 was read as aSyn yeast inh 8%, TDP-43 yeast inh 35µM*, GRP78 ERSR act -2%, FUS yeast rescue inactive and Abeta rescue inactive.
`CN(C)c1ccc(C(=O)N2CCCC(Cn3cc(C(=O)N4CCCC4)nn3)C2)cc1` (configuration not stated) gave GRP78 ERSR act 2%.
Screening COc1ccc(N2CCN(C(=O)CCc3c(C)nc4c(-c5ccccc5)c(C)nn4c3C)CC2)cc1 returned TDP-43 yeast inh 22µM*, GRP78 ERSR act -4%, FUS yeast rescue inconclusive and Abeta rescue inactive.
COc1ccc(-c2cc(NC=O)c3ncc(-c4ccc(C(C)=O)cc4)n3c2)cn1 was read as aSyn yeast inh 0%, TDP-43 yeast inh 24%, GRP78 ERSR act -5%, FUS yeast rescue inconclusive and Abeta rescue inactive.
For CC1CC(C)CN(C(=O)/C=C/c2ccc([N+](=O)[O-])s2)C1 (configuration not stated) the results were aSyn yeast inh 1%, TDP-43 yeast inh 22µM*, GRP78 ERSR act -2%, FUS yeast rescue inactive and Abeta rescue inactive.
`COc1ccccc1-c1noc2ncnc(Nc3ccccc3C)c12` gave aSyn yeast inh -2%, TDP-43 yeast inh inconclusive, GRP78 ERSR act -3%, FUS yeast rescue inactive, MBNL1-CUG inh 4% and Abeta rescue inactive.
`COc1ccccc1C(=O)OCc1cc(=O)n2c(C)csc2n1` gave TDP-43 yeast inh 35µM*, GRP78 ERSR act 0%, FUS yeast rescue inactive and Abeta rescue inactive.
For Cc1ccc(C(C)NC(=S)NCc2ccc(F)cc2)cc1C (configuration not stated) the results were aSyn yeast inh 9%, TDP-43 yeast inh 30%, GRP78 ERSR act -5%, FUS yeast rescue inactive, MBNL1-CUG inh -1% and Abeta rescue 14µM*.
CN(Cc1ccon1)C(=O)c1cnn(-c2ncc3c(n2)-c2ccccc2CCC3)c1C1CC1 was read as GRP78 ERSR act 3%.
For COc1ccc(CN2C(=O)c3ccnn3CC2(C)c2nnnn2-c2c(C)cccc2C)cc1 (configuration not stated) the results were FUS yeast rescue inactive.
C/C(=N\Nc1cc(-c2ccccc2)nc(-c2ccc(Br)cc2)n1)c1cccc(N)c1 was read as aSyn yeast inh -2%, TDP-43 yeast inh 27%, GRP78 ERSR act 5%, FUS yeast rescue 13µM* and Abeta rescue inactive.
Cc1ccc(-c2nc(C)c(CCNC(=O)c3ccco3)s2)cc1 was read as aSyn yeast inh -12%, TDP-43 yeast inh inconclusive, GRP78 ERSR act 1%, FUS yeast rescue inactive and Abeta rescue inactive.
`Cc1c(C(=O)N2CCCCC2c2cccnc2)sc2ncnc(NCc3cccs3)c12` (configuration not stated) gave GRP78 ERSR act -5%.
